Test results published in PubChem BioAssay (EPA / NIEHS).
Values joined by “and” are separate entries in the source; they are usually repeats but may differ in a detail not shown here. Equal entries are not always repeated. Results filed as inconclusive are left out. More than one record can exist for a structure, and the calls need not agree. Active and inactive are the calls of the source. The calls were made as follows, unless noted: active = hit-call score of the fitted dose curve at least 0.9, where 1 is the maximum; inactive = score below 0.9.

What was measured:
[1] = CCTE_Deisenroth_AIME_384WELL_CTox_Active: Cytotoxicity Assessment (CTOX) in CCTE's 384-well Estrogen Receptor Transactivation Assay with AIME metabolic competence (metabolism positive), Deisenroth Lab (AID 2284037; active = hit-call score of the fitted dose curve at least 0.9, where 1 is the maximum;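 also: chemicals first conditioned 2 h by alginate-bound induced rat liver S9 before cells; activity means signal loss indicating cell death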)
In short: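 Chemicals pre-incubated 2 hours with alginate-immobilised phenobarbital/beta-naphthoflavone-induced male Sprague Dawley rat liver S9, then conditioned medium applied 24 hour to VM7Luc4E2 cells. Viability by fluorogenic protease substrate; 10-point series 0.002 - 200 uM.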

[2] = CCTE_Deisenroth_AIME_384WELL_CTox_Inactive: Cytotoxicity Assessment (CTOX) in CCTE's 384-well Estrogen Receptor Transactivation Assay without AIME metabolic competence (metabolism negative), Deisenroth Lab (AID 2284039; active = hit-call score of the fitted dose curve at least 0.9, where 1 is the maximum;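 also: cell viability via live-cell protease substrate cleaved to fluorescent probe; cells exposed 24 h to medium preincubated 2 h with alginate-water beads without S9; loss of fluorescence signal means loss of viability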)
In short: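 Fluorescence from a live-cell protease substrate, read after 24 h in VM7Luc4E2 cells, indicated viability. Test medium came from a 2 h AIME step without hepatic S9 (alginate-water microspheres); concentrations spanned 0.002 - 200 uM, single technical replicate per run.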

[3] = biological target: Estrogen receptor (Homo sapiens) (UniProt P03372); assay: CCTE_Deisenroth_AIME_384WELL_LUC_Active: CCTE's 384-well Estrogen Receptor Transactivation Assay with AIME metabolic competence (ERTA luciferase; metabolism positive), Deisenroth Lab (AID 2284030; active = hit-call score of the fitted dose curve at least 0.9, where 1 is the maximum)
Chain of Estrogen receptor (Homo sapiens) (P03372 whole entry, looked up): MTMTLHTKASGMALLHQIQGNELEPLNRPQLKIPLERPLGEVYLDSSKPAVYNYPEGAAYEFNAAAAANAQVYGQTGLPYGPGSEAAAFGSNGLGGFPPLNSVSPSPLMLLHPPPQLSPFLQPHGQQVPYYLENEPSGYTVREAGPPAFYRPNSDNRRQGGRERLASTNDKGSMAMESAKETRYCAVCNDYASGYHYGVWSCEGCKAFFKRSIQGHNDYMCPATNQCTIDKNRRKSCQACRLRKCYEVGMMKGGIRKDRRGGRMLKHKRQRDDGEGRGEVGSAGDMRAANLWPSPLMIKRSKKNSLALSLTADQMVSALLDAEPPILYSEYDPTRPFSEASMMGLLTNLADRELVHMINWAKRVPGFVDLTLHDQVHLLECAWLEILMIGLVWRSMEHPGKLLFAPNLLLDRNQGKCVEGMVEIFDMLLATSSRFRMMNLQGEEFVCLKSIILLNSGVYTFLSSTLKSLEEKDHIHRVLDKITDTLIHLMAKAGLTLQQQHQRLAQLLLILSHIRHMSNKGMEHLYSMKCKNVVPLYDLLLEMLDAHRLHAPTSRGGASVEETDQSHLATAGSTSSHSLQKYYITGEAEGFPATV
In short: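 Estrogenic luciferase signal in VM7Luc4E2 cells is measured at 24 hour, after chemicals have been preconditioned 2 hours with PB/BNF-induced rat hepatic S9 in alginate. Gain of signal is fitted relative to 17beta-estradiol, across 0.002 - 200 uM.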

[4] = biological target: Estrogen receptor (Homo sapiens) (UniProt P03372); assay: CCTE_Deisenroth_AIME_384WELL_LUC_Inactive: CCTE's 384-well Estrogen Receptor Transactivation Assay without AIME metabolic competence (ERTA luciferase; metabolism negative), Deisenroth Lab (AID 2284038; active = hit-call score of the fitted dose curve at least 0.9, where 1 is the maximum;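 also: VM7Luc4E2 breast cells given medium preincubated 2 h with S9-free microspheres; hits raise estrogen receptor luciferase signal so potencies reflect agonists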)
In short: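 Chemicals (10-point series, 0.002 - 200 uM) were incubated 2 hours with alginate-water microsphere lids lacking S9, then the conditioned medium was transferred to VM7Luc4E2 breast cells for 24 hour. Luciferase induction was read by bioluminescence, fitted upward relative to 17beta-estradiol.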

DIO2 (gene 1734) = assay: CCTE_GLTED_hDIO2: CCTE's human Deiodinase 2 (DIO2) Inhibition Assay, Great Lakes Toxicology and Ecology Division (GLTED) Lab (AID 2284050; active = hit-call score of the fitted dose curve at least 0.9, where 1 is the maximum)
In short: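 Cell-free human DIO2 enzyme was incubated with test chemical for 3 h; iodide liberated from substrate was then quantified by the Sandell-Kolthoff reaction (absorbance), run in triplicate. Loss of signal versus DMSO baseline indicated inhibition.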

[5] = CCTE_Shafer_MEA_dev_firing_rate_mean: CCTE's Neural Network Formation Assay for Mean Firing Rate, Shafer Lab (AID 2284031);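 as to AC50: curve fitted for loss of firing so AC50 reflects decreased mean firing rate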
In short: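 Primary rat cortical neurons on 48-well, 16-electrode MEAs (PEI-coated, laminin at plating), exposed from day 0 with compound renewed at DIV 5 and 9. Spikes recorded DIV 5, 7, 9, 12; well-mean firing rate collapsed to trapezoidal AUC, loss-of-signal vs DMSO.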

[6] = CCTE_Shafer_MEA_dev_per_burst_spike_percent: CCTE's Neural Network Formation Assay for Percent of Spikes in a Burst, Shafer Lab (AID 2284032);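 as to AC50: fitted as a decrease in burst spike percentage below DMSO baseline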
In short: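 Rat primary cortical neurons on 16-electrode MEA wells, dosed from plating day 0 for 12 days with renewal on DIV 5 and 9; spikes-in-bursts percentage averaged over bursting electrodes, collapsed as AUC across days 5, 7, 9, 12; loss direction versus DMSO.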

[7] = CCTE_Shafer_MEA_dev_burst_rate: CCTE's Neural Network Formation Assay for Burst Rate, Shafer Lab (AID 2284042);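 as to AC50: potency for loss of burst rate below DMSO control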
In short: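 Developmental network assay measuring how 12-day exposure of rat cortical neuron cultures alters bursting on extracellular MEA recordings. Values are AUC of well-mean burst rate across four recording days, relative to DMSO vehicle.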

[8] = CCTE_Shafer_MEA_dev_bursting_electrodes_number: CCTE's Neural Network Formation Assay for Number of Bursting Electrodes, Shafer Lab (AID 2284043; active = hit-call score of the fitted dose curve at least 0.9, where 1 is the maximum;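 also: potency is for loss of bursting electrodes relative to DMSO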)
In short: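 Primary rat cortical neurons plated on 16-electrode MEA wells, exposed from day 0 with compound renewed at DIV 5 and 9. Electrodes bursting ≥1 burst per 2 min counted on days 5, 7, 9 and 12; trapezoidal AUC across days, fitted for loss versus DMSO.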

[9] = CCTE_Shafer_MEA_dev_per_burst_interspike_interval: CCTE's Neural Network Formation Assay for Burst Interspike Interval, Shafer Lab (AID 2284044);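 also: mean spike spacing inside bursts as AUC over recordings on days 5 7 9 12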;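 as to AC50: potency for a decrease of within-burst interspike interval below DMSO level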
In short: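 Spontaneous activity of maturing rat cortical networks is recorded on DIV 5, 7, 9 and 12 under chronic compound exposure beginning at plating. Endpoint: burst interspike interval well-mean, collapsed into trapezoidal AUC and fitted in the negative direction relative to DMSO.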

[10] = CCTE_Shafer_MEA_dev_burst_duration_mean: CCTE's Neural Network Formation Assay for Mean Burst Duration, Shafer Lab (AID 2284045)
In short: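 Primary rat cortical neurons on 48-well 16-electrode MEA plates, exposed from day 0 with renewal at DIV 5 and 9; spontaneous activity recorded on days 5, 7, 9, 12. Well-mean burst duration across bursting electrodes, collapsed as trapezoidal AUC; DMSO baseline.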

[11] = CCTE_Shafer_MEA_dev_interburst_interval_mean: CCTE's Neural Network Formation Assay for Mean Interburst Interval, Shafer Lab (AID 2284046);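 also: well-mean interburst interval of bursting electrodes as AUC over four recording days; curve fitted for decrease in interburst interval relative to DMSO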
In short: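 Network formation assay in primary rat cortical cultures, exposed from DIV 0 to 12. Mean interburst interval per well, integrated as AUC over four recordings.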

[12] = CCTE_Shafer_MEA_dev_network_spike_number: CCTE's Neural Network Formation Assay for Number of Network Spikes, Shafer Lab (AID 2284048);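 as to AC50: fit as a loss of signal meaning fewer network spikes than DMSO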
In short: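 Primary rat cortical neurons on PEI/laminin 48-well MEA plates, dosed from plating day 0 for 12 days, renewed at DIV 5 and 9. Network spike counts recorded DIV 5, 7, 9, 12, collapsed as trapezoidal AUC; DMSO baseline.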

[13] = CCTE_Shafer_MEA_dev_network_spike_peak: CCTE's Neural Network Formation Assay for Mean Number of Electrodes in Network Spike, Shafer Lab (AID 2284049);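 also: fitted for loss of signal meaning fewer electrodes in network spikes than DMSO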
In short: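 Network-spike peak electrode count from recordings on days 5, 7, 9 and 12 was combined as trapezoidal area under the curve. Rat cortical cultures were treated continuously from plating, with compound renewed at each feed (DIV 5, 9); fits versus DMSO.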

[14] = CCTE_Shafer_MEA_dev_spike_duration_mean: CCTE's Neural Network Formation Assay for Mean Spike Duration, Shafer Lab (AID 2284051);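 also: mean network spike duration pooled as area under curve over DIV 5 to 12 recordings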;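 as to AC50: potency for a decrease in mean network spike duration versus DMSO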
In short: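 With DMSO as baseline, loss of mean network spike duration was scored from extracellular recordings of rat cortical neurons on MEA plates. Exposure spanned plating to DIV 12; the four recording days were collapsed into one AUC value.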

[15] = CCTE_Shafer_MEA_dev_network_spike_duration_std: CCTE's Neural Network Formation Assay for Standard Deviation of Network Spike Duration, Shafer Lab (AID 2284052);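 also: area under curve of spike duration SD across recording days 5 to 12; hits are decreases in network spike duration SD versus DMSO vehicle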
In short: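 Developing networks of rat cortical neurons were exposed over twelve days in vitro on 48-well MEA plates. Trapezoidal AUC of recordings (DIV 5–12) was analysed for signal loss relative to DMSO vehicle.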

[16] = CCTE_Shafer_MEA_dev_per_network_spike_spike_number_mean: CCTE's Neural Network Formation Assay for Mean Number of Spikes in a Network Spike, Shafer Lab (AID 2284053);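 as to AC50: fitted as decrease in spikes per network spike relative to DMSO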
In short: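 First, rat cortical cells (1.5 x 10^5/well) were seeded onto MEA wells; second, dosing began at plating and was refreshed on DIV 5 and 9; finally, network-spike spike counts across DIV 5–12 were summarized as AUC.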

Measured: AC50

Oc1cccc2cccnc12
inactive: [1] | [2]

CCOC(=O)Nc1cccc(OC(=O)Nc2ccccc2)c1
inactive: [3] | [4]

Clc1ccc(COC(Cn2ccnc2)c2ccc(Cl)cc2Cl)cc1 (centres undefined)
active: DIO2 (gene 1734) 95.2 µM

C[C@@H]1C[C@@H]([C@H](O)CC2CC(=O)NC(=O)C2)C(=O)[C@@H](C)C1
active: [1] 28.5 µM
inactive: [2]

[O-][Cl+2]([O-])O
inactive: [3] | [4] | [2]

CCOP(=S)(OCC)Oc1nc(Cl)c(Cl)cc1Cl
inactive: [7] | [9] | [10] | [11] | [12] | [15] | [16]
active: [5] 13.3 µM and 2.98 µM and 12 µM | [6] 23.3 µM and 15 µM and 21.4 µM | [7] 17.1 µM | [8] 23.2 µM and 4.58 µM and 21.5 µM | [9] 15.7 µM and 5.07 µM | [11] 15.2 µM and 15 µM | [12] 23 µM and 3.97 µM | [13] 23 µM and 10 µM and 23.1 µM | [14] 23 µM and 15 µM and 21.7 µM | [15] 22.7 µM | [16] 22.1 µM and 23.9 µM

COP(=O)(OC)O/C(=C\Cl)c1cc(Cl)c(Cl)cc1Cl
inactive: [5] | [6] | [4] | [7] | [9] | [10] | [11] | [12] | [14] | [15] | [16]
active: [1] 100 µM | [2] 100 µM | [8] 79.3 µM and 51.5 µM | [13] 86.9 µM and 12.5 µM | [14] 84.2 µM

O=C1C(Cl)=C(Cl)C(=O)c2ccccc21
active: [1] 163 µM | [2] 189 µM | DIO2 (gene 1734) 26.8 µM

C=CC(=O)OCCCCCC(C)C
active: DIO2 (gene 1734) 21.1 µM

O=C(Cc1ccccc1)c1ccccc1
active: [3] 112 µM | [4] 72 µM
inactive: [1] | [2]

CC(=O)c1cc(C(C)(C)C)cc2c1CCC2(C)C
inactive: [3] | [1] | [4] | [2]

O=C1CCCN1
inactive: [3] | [1] | [4] | [2]

Cl/C=C\C[N+]12CN3CN(CN(C3)C1)C2
inactive: DIO2 (gene 1734)

CC1(C)CCC(Cc2ccc(Cl)cc2)C1(O)Cn1cncn1 (centres undefined)
active: [1] 120 µM | [2] 119 µM

COP(=O)(OC)OC
inactive: [3] | [4]

CC(C)OC(=O)Nc1ccccc1
active: [3] 17 µM | [4] 17.4 µM

CNC(=O)O/N=C/C(C)(C)S(C)=O (centres undefined)
inactive: [3] | [4]
